The whole screen tested about 5,500 compounds, of which about 2,000 (36%) were called active. Another 18% or so got no clear call; they are omitted. Cut-off read from the data, not from the text of the source: active = normalized growth mostly below about 0.91 (no sharp cut-off); inconclusive = no clear call, values can overlap the other calls; inactive = mostly above about 0.92. The list shows a part of the results.
Test: chemical genetic growth profiling, strain panel (AID 1159580);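 note: tested at 20 µM; growth read once vehicle control cultures reached saturation at 30 °C; 1 = growth at the plate median or of vehicle wells; lower values mean less growth of the strain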
Conditions: growth OD

Measured: normalized growth

COc1ccc2c(c1)OC[C@@H](Cc1ccc(OC)c(OC)c1)[C@H]2O
inactive: S. cerevisiae deletion strains, locus YJR066W, strain TOR1, active compounds read low 0.913 | S. cerevisiae deletion strains, locus YKL009W, strain mrt4, active compounds read low 0.954 | S. cerevisiae deletion strains, locus YKL068W, active compounds read low 0.973 | S. cerevisiae deletion strains, locus YKL085W, strain MDH1 (second series), active compounds read low 0.976 | S. cerevisiae deletion strains, locus YKL085W, strain MDH1, active compounds read low 0.976 | S. cerevisiae deletion strains, locus YKL160W, strain elf1, active compounds read low 1.01 | S. cerevisiae deletion strains, locus YKL190W, strain CNB1, active compounds read low 0.997 | S. cerevisiae deletion strains, locus YKR026C, strain gcn3, active compounds read low 1 | S. cerevisiae deletion strains, locus YKR091W, strain srl3, active compounds read low 1 | S. cerevisiae deletion strains, locus YLL001W, strain dnm1, active compounds read low 0.979 | S. cerevisiae deletion strains, locus YLL026W, active compounds read low 0.996 | S. cerevisiae deletion strains, locus YLL041C, strain sdh2, active compounds read low 1 | S. cerevisiae deletion strains, locus YLR027C, strain aat2, active compounds read low 1.01 | S. cerevisiae deletion strains, locus YLR058C, strain SHM2, active compounds read low 1 | S. cerevisiae deletion strains, locus YLR102C, strain apc9, active compounds read low 0.981 | S. cerevisiae deletion strains, locus YLR113W, strain HOG1, active compounds read low 0.871 | S. cerevisiae deletion strains, locus YLR221C, strain rsa3, active compounds read low 1.01 | S. cerevisiae deletion strains, locus YLR258W, strain gsy2, active compounds read low 0.994 | S. cerevisiae deletion strains, locus YLR262C, strain YPT6, active compounds read low 0.641 | S. cerevisiae deletion strains, locus YLR268W, strain sec22, active compounds read low 0.997 | S. cerevisiae deletion strains, locus YLR320W, strain mms22, active compounds read low 1.01 | S. cerevisiae deletion strains, locus YLR330W, strain CHS5, active compounds read low 0.984 | S. cerevisiae deletion strains, locus YLR342W, strain FKS1 (second series), active compounds read low 1.02 | S. cerevisiae deletion strains, locus YLR342W, strain FKS1, active compounds read low 1 | S. cerevisiae deletion strains, locus YLR357W, strain rsc2, active compounds read low 1.01 | S. cerevisiae deletion strains, locus YLR370C, strain arc18, active compounds read low 1 | S. cerevisiae deletion strains, locus YLR371W, strain rom2, active compounds read low 0.96 | S. cerevisiae deletion strains, locus YLR384C, strain iki3, active compounds read low 1.01 | S. cerevisiae deletion strains, locus YLR418C, strain cdc73, active compounds read low 1.04 | S. cerevisiae deletion strains, locus YML016C, strain PPZ1, active compounds read low 1 | S. cerevisiae deletion strains, locus YML032C, strain rad52, active compounds read low 0.975 | S. cerevisiae deletion strains, locus YML120C, strain ndi1, active compounds read low 1 | S. cerevisiae deletion strains, locus YML124C, strain tub3, active compounds read low 0.976 | S. cerevisiae deletion strains, locus YMR058W, strain fet3, active compounds read low 1.02 | S. cerevisiae deletion strains, locus YMR078C, strain ctf18, active compounds read low 0.977 | S. cerevisiae deletion strains, locus YMR125W, strain sto1, active compounds read low 1.01 | S. cerevisiae deletion strains, locus YMR129W, active compounds read low 1.01 | S. cerevisiae deletion strains, locus YMR205C, strain PFK2, active compounds read low 0.966 | S. cerevisiae deletion strains, locus YMR223W, strain ubp8, active compounds read low 0.976 | S. cerevisiae deletion strains, locus YMR231W, strain pep5, active compounds read low 0.981 | S. cerevisiae deletion strains, locus YMR307W, strain GAS1, active compounds read low 1.11 | S. cerevisiae deletion strains, locus YNL067W, strain RPL9B, active compounds read low 1.02 | S. cerevisiae deletion strains, locus YNL071W, strain lat1, active compounds read low 1 | S. cerevisiae deletion strains, locus YNL153C, strain GIM3, active compounds read low 1.03 | S. cerevisiae deletion strains, locus YNL183C, strain NPR1, active compounds read low 0.867 | S. cerevisiae deletion strains, locus YNL209W, strain ssb2, active compounds read low 1.02 | S. cerevisiae deletion strains, locus YNL233W, strain BNI4, active compounds read low 1.02 | S. cerevisiae deletion strains, locus YNL248C, strain rpa49, active compounds read low 1.01 | S. cerevisiae deletion strains, locus YNL250W, strain rad50, active compounds read low 0.962 | S. cerevisiae deletion strains, locus YNL271C, strain bni1, active compounds read low 0.977 | S. cerevisiae deletion strains, locus YNL298W, strain CLA4, active compounds read low 0.991 | S. cerevisiae deletion strains, locus YNL307C, strain MCK1, active compounds read low 0.971 | S. cerevisiae deletion strains, locus YNL322C, strain KRE1 (second series), active compounds read low 0.973 | S. cerevisiae deletion strains, locus YNR049C, strain mso1, active compounds read low 1.01 | S. cerevisiae deletion strains, locus YNR052C, strain pop2, active compounds read low 0.978 | S. cerevisiae deletion strains, locus YOL012C, strain htz1 1.24 | S. cerevisiae deletion strains, locus YOL147C, strain pex11, active compounds read low 0.983 | S. cerevisiae deletion strains, locus YOR001W, strain rrp6, active compounds read low 1.03 | S. cerevisiae deletion strains, locus YOR061W, strain CKA2, active compounds read low 0.999 | S. cerevisiae deletion strains, locus YOR069W, strain VPS5, active compounds read low 0.995 | S. cerevisiae deletion strains, locus YOR070C, strain gyp1, active compounds read low 1 | S. cerevisiae deletion strains, locus YOR080W, strain dia2, active compounds read low 1.01 | S. cerevisiae deletion strains, locus YOR083W, strain WHI5, active compounds read low 0.997 | S. cerevisiae deletion strains, locus YOR106W, strain vam3, active compounds read low 0.99 | S. cerevisiae deletion strains, locus YOR136W, strain idh2, active compounds read low 0.986 | S. cerevisiae deletion strains, locus YOR144C, strain elg1, active compounds read low 0.995 | S. cerevisiae deletion strains, locus YOR184W, strain ser1, active compounds read low 0.964 | S. cerevisiae deletion strains, locus YOR231W, strain MKK1, active compounds read low 0.93 | S. cerevisiae deletion strains, locus YOR265W, strain rbl2, active compounds read low 1.01 | S. cerevisiae deletion strains, locus YOR270C, strain vph1, active compounds read low 1.01 | S. cerevisiae deletion strains, locus YOR290C, strain snf2, active compounds read low 0.987 | S. cerevisiae deletion strains, locus YOR316C, strain cot1, active compounds read low 0.969 | S. cerevisiae deletion strains, locus YPL051W, strain arl3, active compounds read low 0.997 | S. cerevisiae deletion strains, locus YPL078C, strain atp4, active compounds read low 1.02 | S. cerevisiae deletion strains, locus YPL106C, strain sse1, active compounds read low 1.03 | S. cerevisiae deletion strains, locus YPL240C, strain hsp82, active compounds read low 1.01 | S. cerevisiae deletion strains, locus YPL241C, strain CIN2, active compounds read low 1 | S. cerevisiae deletion strains, locus YPL256C, strain CLN2, active compounds read low 0.907 | S. cerevisiae deletion strains, locus YPR119W, strain clb2, active compounds read low 0.974 | S. cerevisiae deletion strains, locus YPR141C, strain kar3, active compounds read low 0.979 | S. cerevisiae deletion strains, locus YPR163C, strain tif3, active compounds read low 0.974 | S. cerevisiae deletion strains, locus YPR167C, strain met16, active compounds read low 0.959 | S. cerevisiae deletion strains, strain wtn01, active compounds read low 0.97 | S. cerevisiae strains, strain wild type, active compounds read low 0.995
active: S. cerevisiae deletion strains, locus YKR001C, strain vps1, active compounds read low 0.84 | S. cerevisiae deletion strains, locus YLR039C, strain RIC1, active compounds read low 0.675 | S. cerevisiae deletion strains, locus YLR262C, strain YPT6 (second series), active compounds read low 0.755

— PubChem BioAssay AID1159580 (chemical genetic matrix, 2015)
